# Reference: PMC4081100, “A DNA-binding-site landscape and regulatory network analysis for NAC transcription factors in Arabidopsis thaliana”
# Biological target: T1, GST-ANAC092(1-176) (Arabidopsis thaliana, UniProt Q9FKA0 1-176)
# T1 sequence: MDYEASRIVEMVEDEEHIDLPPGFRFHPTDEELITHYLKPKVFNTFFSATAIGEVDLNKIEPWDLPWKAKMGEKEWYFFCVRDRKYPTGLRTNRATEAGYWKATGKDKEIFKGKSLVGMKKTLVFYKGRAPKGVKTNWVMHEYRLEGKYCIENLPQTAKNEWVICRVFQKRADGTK
# Assay: universal protein binding microarray (PBM); transcription factors of Arabidopsis thaliana; high values mean tight binding
# Details: protein: recombinant; tags: GST; chain copies: 2; dsDNA, one strand shown
# How it was run: (§1)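 Binding is expressed as the normalised enrichment score (E-score). Proteins carrying a GST tag, whether NAC-domain, full-length or DNA-binding-domain forms, were induced in cells, and zinc acetate was added for zinc-finger proteins. After purification on glutathione–Sepharose 4B and quantification by A280 or anti-GST western blot, each was applied in duplicate at 200 to 500 nM final to custom all-10-mer Agilent 4 × 180K arrays made double-stranded by primer extension. Gapped and ungapped 8-mers were scored.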
row,Sequence,binding signal [E-score]
1,ATTACGTA,0.459
2,ACACGCAA,0.498
3,CAAGGAAA,0.231
4,TAACGTAA,0.452
5,ATTACGTG,0.457
6,ACGCAAAG,0.455
7,CTTACTTA,0.205
8,ATTTCCCC,0.143
9,GTACGTCA,0.441
10,CGTCAAAC,0.109
11,GTACGTAA,0.432
12,AAGTAAGT,0.249
13,AATGCGTG,0.434
14,ACGTAACG,0.423
15,ACGTCAAA,0.333
16,TGAAGAAA,0.188
17,CTACGTTA,0.323
18,AACGTAGA,0.21
19,ATGCGTAC,0.362

row,Sequence,binding signal [E-score]
1,AGACGTGA,0.217
2,AAATTGAC,0.173
3,GTAAGTCA,0.109
4,ACTAAGTA,0.177
5,GATACGTA,0.381
6,ACGCAAGA,0.449
7,AGACGCAA,0.453
8,ACGTAAGT,0.357
9,TTACGTAA,0.476
10,AATTACGT,0.439
11,CACGCAAG,0.481
12,TTACGGAA,0.266
13,ACGTAAAA,0.366
14,ACGTAAAG,0.402
15,AACGTAAA,0.254
16,GACGTAAC,0.354
17,CTTACCCC,0.192
18,TCACGCAA,0.488
19,CACGAAAG,0.407

# Biological target: GST-NTL6(1-168) (Arabidopsis thaliana, UniProt Q9SCK6 1-168)
# Sequence (Q9SCK6 1-168): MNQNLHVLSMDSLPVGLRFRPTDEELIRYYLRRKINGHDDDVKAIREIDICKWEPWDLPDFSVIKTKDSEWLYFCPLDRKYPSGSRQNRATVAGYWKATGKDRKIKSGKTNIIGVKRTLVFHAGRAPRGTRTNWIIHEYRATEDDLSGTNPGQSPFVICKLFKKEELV
# Assay: as above
# Details: protein: recombinant; tags: GST; chain copies: 2; dsDNA, one strand shown
# How it was run: as §1
row,Sequence,binding signal [E-score]
1,ATTACGTA,0.201
2,ACACGCAA,0.0863
3,CAAGGAAA,0.31
4,TAACGTAA,0.135
5,ATTACGTG,0.112
6,ACGCAAAG,0.102
7,CTTACTTA,0.454
8,ATTTCCCC,0.221
9,GTACGTCA,0.0743
10,CGTCAAAC,0.0906
11,GTACGTAA,0.174
12,AAGTAAGT,0.412
13,AATGCGTG,0.147
14,ACGTAACG,0.0652
15,ACGTCAAA,0.0817
16,TGAAGAAA,0.339
17,CTACGTTA,0.0691
18,AACGTAGA,0.145
19,ATGCGTAC,0.0817

row,Sequence,binding signal [E-score]
1,AGACGTGA,0.0777
2,AAATTGAC,0.156
3,GTAAGTCA,0.283
4,ACTAAGTA,0.429
5,GATACGTA,0.0687
6,ACGCAAGA,0.116
7,AGACGCAA,0.0768
8,ACGTAAGT,0.212
9,TTACGTAA,0.171
10,AATTACGT,0.142
11,CACGCAAG,0.0685
12,TTACGGAA,0.151
13,ACGTAAAA,0.161
14,ACGTAAAG,0.0957
15,AACGTAAA,0.0913
16,GACGTAAC,0.088
17,CTTACCCC,0.322
18,TCACGCAA,0.0728
19,CACGAAAG,0.109

# Biological target: T2, GST-ANAC019 NAC domain (Arabidopsis thaliana, UniProt Q9C932 14-162)
# T2 sequence: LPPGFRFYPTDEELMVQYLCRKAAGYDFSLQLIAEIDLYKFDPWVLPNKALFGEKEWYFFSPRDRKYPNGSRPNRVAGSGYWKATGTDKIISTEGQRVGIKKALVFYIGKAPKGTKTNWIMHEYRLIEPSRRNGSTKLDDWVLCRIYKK
# Assay: as above
# Details: protein: recombinant; tags: GST; chain copies: 2; dsDNA, one strand shown
# How it was run: as §1
row,Sequence,binding signal [E-score]
1,ATTACGTA,0.474
2,ACACGCAA,0.484
3,CAAGGAAA,0.165
4,TAACGTAA,0.25
5,ATTACGTG,0.468
6,ACGCAAAG,0.273
7,CTTACTTA,0.164
8,ATTTCCCC,0.13
9,GTACGTCA,0.413
10,CGTCAAAC,0.0928
11,GTACGTAA,0.463
12,AAGTAAGT,0.189
13,AATGCGTG,0.324
14,ACGTAACG,0.436
15,ACGTCAAA,0.262
16,TGAAGAAA,0.151
17,CTACGTTA,0.152
18,AACGTAGA,0.0983
19,ATGCGTAC,0.191
